Compound activity (PubChem BioAssay)
This excerpt belongs to a sample that is enriched for hits.
nsP2pro primary: inhibitors of chikungunya virus nsP2 protease | FRET peptide cleavage, nsP2pro, fluorescence 1 h | AID 1964107 | hit rate 1.1% among 31,000 | Potency, µM (top dose mostly 24.9 µM), for inactives: top-dose activity change, negative = inhibition, usual class: inhibitors; note: nearly all actives have a fitted effect of over 60% in size
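Recombinant nsP2pro (150 nM) was preincubated with compound 15 min at room temperature in 10 mM Tris-HCl pH 8.0, 0.01% Tween 20. Peptide 2 FRET substrate (2.5 uM) was then added and fluorescence read after 1 h. Seven-point series, up to 25 uM.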
nsP2 cell sec: cell-based CHIKV nsP2 protease inhibition, secondary. Potency, µM (doses to about 51.1 µM), without a hit: at the highest dose activity change, negative = inhibition, actives largely listed as inhibitors. AID 1964100. hit rate 10% among 450. shares compounds with nsP2pro primary. cell-based CHIKV nsP2 protease reporter assay; note: nearly all actives have a fitted effect of over 70% in size
NSP2 full ctr: inhibits full-length CHIKV NSP2 enzyme. shares compounds with nsP2pro primary. Full-length CHIKV NSP2 protease enzymatic counterscreen. Potency, µM (top dose mostly 50.7 µM), without a hit: at the highest dose activity change, negative = inhibition, usual class: inhibitors. hit rate 39% among 410; note: nearly all actives have a fitted effect of over 65% in size
Furin counter: inhibits human furin in a CHIKV nsP2 protease selectivity counterscreen; shares compounds with nsP2pro primary; Recombinant human furin enzymatic counterscreen, fluorogenic substrate; Potency, µM (titrated, usually from 50.6 µM), for the others: at the top dose activity change, negative = inhibition, actives largely listed as inhibitors; hit rate 6% among 410
Target sequence (P09958 whole entry, looked up): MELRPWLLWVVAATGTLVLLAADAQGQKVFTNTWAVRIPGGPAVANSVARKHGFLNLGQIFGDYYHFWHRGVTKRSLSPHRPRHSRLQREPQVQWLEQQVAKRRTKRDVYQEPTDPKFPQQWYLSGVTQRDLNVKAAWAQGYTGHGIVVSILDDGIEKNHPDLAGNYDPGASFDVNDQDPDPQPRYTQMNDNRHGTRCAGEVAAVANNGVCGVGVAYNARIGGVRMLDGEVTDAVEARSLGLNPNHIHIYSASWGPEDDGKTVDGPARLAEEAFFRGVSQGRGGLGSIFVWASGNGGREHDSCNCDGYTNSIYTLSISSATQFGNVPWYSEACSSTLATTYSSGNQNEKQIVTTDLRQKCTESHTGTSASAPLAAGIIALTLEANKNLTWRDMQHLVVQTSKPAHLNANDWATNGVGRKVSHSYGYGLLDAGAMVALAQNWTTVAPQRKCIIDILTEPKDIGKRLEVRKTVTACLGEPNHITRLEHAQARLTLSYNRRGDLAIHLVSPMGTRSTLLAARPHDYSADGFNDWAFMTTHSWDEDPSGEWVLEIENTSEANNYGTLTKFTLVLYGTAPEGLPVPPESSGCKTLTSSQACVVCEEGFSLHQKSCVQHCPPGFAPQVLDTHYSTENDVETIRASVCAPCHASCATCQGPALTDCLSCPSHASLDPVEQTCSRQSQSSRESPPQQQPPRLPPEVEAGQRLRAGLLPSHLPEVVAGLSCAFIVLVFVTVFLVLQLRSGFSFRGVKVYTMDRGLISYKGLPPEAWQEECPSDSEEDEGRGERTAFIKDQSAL
NS23 peptide cs: selectivity test for CHIKV nsP2 protease inhibitors: endogenous NS2/3 peptide. shares compounds with nsP2pro primary. Purified CHIKV nsP2 protease, endogenous NS2/3 peptide cleavage. Potency, µM (highest dose often 51 µM), for inactives: at the top dose activity change, negative = inhibition, hits mostly inhibitors. hit rate 34% among 410; note: nearly all actives have a fitted effect of over 55% in size
Papain counter: inhibits papain in a CHIKV nsP2 protease selectivity counterscreen; shares compounds with nsP2pro primary; purified papain protease activity, enzymatic inhibition; hit rate 5% among 410; Potency, µM (highest dose often 51 µM), inactives show at the highest dose activity change, negative = inhibition, hits mostly inhibitors; AID 1964104
nsP2pro conf qHTS: confirmation of CHIKV nsP2 protease inhibitors. shares compounds with nsP2pro primary. CHIKV nsP2 protease enzymatic activity, qHTS. Potency, µM (top dose mostly 25.5 µM), inactives show at the highest dose activity change, negative = inhibition, most hits filed as inhibitors. hit rate 43% among 410. AID 1964105; note: nearly all actives have a fitted effect of over 75% in size
HCV NS3 4A cs: selectivity counter-screen for CHIKV nsP2 protease inhibitors: HCV NS3/4A | shares compounds with nsP2pro primary | HCV NS3/4A protease biochemical counterscreen | Potency, µM (highest dose often 50.9 µM), usual class: inhibitors | hit rate 20% among 410 | AID 1964106; note: nearly all actives have a fitted effect of over 55% in size
Active calls of the source: *; i = inactive; u = inconclusive; [ ] = remark or other dose. Calls come from the whole dose curve. % is set by controls: 0 for no effect and ±100 for the full control effect; potency is the fitted concentration of half-maximal effect.

SMILES	nsP2pro primary	others
CCOC(=O)c1ccc(NC(=O)CN2CCCCC2)cc1	9%
CCC1=C(C)C(=O)C(C)CC12C(=O)CCC2C(=O)O (stereo not drawn)	4%
CC(=O)Nc1ccc(S(=O)(=O)Nc2cccc3cccnc23)cc1	i
O=C1OC2(CCN(C(=O)c3ccco3)CC2)CN1CCOc1ccccc1	-13%
CCOc1ccc(NC(=O)CN2CCN(S(=O)(=O)c3ccc(OC)cc3)CC2)cc1	-29%
Cc1cccc(N2CCN(S(=O)(=O)c3ccc(F)c(C(=O)Nc4cccc(Cl)c4C)c3)CC2C)c1 (stereo not drawn)	-6%
C=C(C(=O)O)C1CC2=C(C)C(=O)CC2C(C)CC1O (stereo not drawn)	4.4µM*	nsP2 cell sec=u;NSP2 full ctr=u;Furin counter=-5%;NS23 peptide cs=u;Papain counter=-3%;nsP2pro conf qHTS=u;HCV NS3 4A cs=i
O=C1NCCCCCCN(C(=O)c2ccccn2)[C@H]2CCCC[C@@H]12	4%
FC(F)(F)c1cc(N2CCN(C(=S)Nc3cc(Cl)ccn3)CC2)cc(C(F)(F)F)c1	i
CC1(C)OC(=O)C=C[C@@]2(C)C1CC(=O)[C@]1(C)C2CC[C@@]2(C)[C@H](c3ccoc3)OC(=O)[C@H]3O[C@]321 (stereo partly drawn)	3.4µM*	nsP2 cell sec=5%[17.6 µM];NSP2 full ctr=u;Furin counter=6%[17.3 µM];NS23 peptide cs=-11%[17.2 µM];Papain counter=-4%[17.2 µM];nsP2pro conf qHTS=-28%[8.62 µM];HCV NS3 4A cs=i
Cc1cc(C)cc(NC(=O)N2CCC(CCc3nc(C4CCOCC4)no3)CC2)c1	-10%
O=C(/C=C/c1ccc(O)c(O)c1)O[C@H]1[C@H](O)C[C@](O)(C(=O)O)C[C@H]1OC(=O)/C=C/c1ccc(O)c(O)c1	7%
O=c1cc(-c2ccc(O)c(O)c2O)oc2ccccc12	-16%
CCOC(=O)N1CCN(Cc2nc3cc(NC(=O)c4cccc(C)c4)ccc3n2C(C)C)CC1	2%
CC(=O)N1CCC(N2CCC[C@H]2c2nc(-c3ccc(-c4ccncc4)nc3)no2)CC1	i
COc1ccccc1-c1ccc(CN2CCCC(c3nc4ccc(C)cc4c(=O)[nH]3)C2)cc1 (stereo not drawn)	-4%
CC(=O)N1CCC(N2CCOC[C@H]2c2ncc(-c3ccncc3)[nH]2)CC1	i
Cc1ccc(Cl)cc1NC(=O)c1cnc(N2CCCCC2)c2ccccc12	-14%
O=C(COc1ccccc1CNc1ccc(F)cc1)Nc1ccc(F)cc1	-1%
COc1ccc(Nc2ccc3c(n2)CN(Cc2ccccc2F)C(=O)CO3)cc1	-2%[39.2 µM]
CC(=O)NCCC(=O)N1CCC2(CC1)CC(NC(C)=O)c1ccccc12 (stereo not drawn)	-13%
O=C(/C=C/c1ccc(O)c(O)c1)O[C@@H](C(=O)O)[C@@H](OC(=O)/C=C/c1ccc(O)c(O)c1)C(=O)O	40%
CCc1ccc(NCc2cc3cc4c(cc3n(CC(=O)Nc3ccc(Cl)cc3)c2=O)OCO4)cc1	u	nsP2 cell sec=-1%
COc1ccc(C2Nc3cccc(OC)c3C(=O)N2Cc2ccco2)cc1COc1c(C)cc(NC(C)=O)cc1C (stereo not drawn)	i
CCOc1ccc(NC(=O)NCCCN2CCN(c3ccc(OC)cc3)CC2)cc1	-11%
SMILES	nsP2pro primary	others
N#CNC(=O)c1ccc(-n2cccc2/C=C2\NC(=O)N(CC(=O)Nc3ccc(F)cc3)C2=O)cc1	0%
O=C(Nc1ccccc1)NC1CCCN(c2ccc3nnc(-c4ccccc4)n3n2)C1 (stereo not drawn)	-1%
C=CCCCCCCCCC(=O)O[C@H]1CC[C@H]2[C@@H]3CCC4=CC(=O)C=C[C@]4(C)[C@H]3CC[C@]12C	-15%
Cc1oc(-c2ccc(C(=O)NCCCOC(C)C)cc2)nc1CS(=O)(=O)c1ccccc1	-18%
Cc1nc(-c2ccco2)cc([C@H]2CN3CC[C@H]2C[C@@H]3CNC(=O)NC2CCCCC2)n1	8.9µM*	nsP2 cell sec=31%;NSP2 full ctr=13µM*;Furin counter=u;NS23 peptide cs=17µM*;Papain counter=-8%;nsP2pro conf qHTS=13µM*;HCV NS3 4A cs=8.4µM*
O=C(c1cc(F)ccc1F)N1CCC(Cc2noc(C3CC3)n2)C1 (stereo not drawn)	2%
C[C@H](C(=O)NC1CCCC1)N(C(=O)Cn1nnc(-c2ccc3c(c2)OCO3)n1)C1CCCCC1	4%
c1ccc(CN2CCC[C@H]2c2nc(-c3ccnc(N4CCOCC4)c3)no2)nc1	i
CCC(C)/C=C(C)/C=C/C1=CC2=C(Cl)C(=O)C(C)(OC(C)=O)C(=O)C2=CO1 (stereo not drawn)	u	nsP2 cell sec=-14%[33.5 µM];NSP2 full ctr=u;Furin counter=-19%[33.5 µM];NS23 peptide cs=u;Papain counter=u;nsP2pro conf qHTS=u;HCV NS3 4A cs=i
O=C1Nc2ccccc2CN(C/C=C/c2ccccc2)C12CCNC2 (stereo not drawn)	-8%
CN(CCCCCCN(C)C(=O)Oc1ccc[n+](C)c1)C(=O)Oc1ccc[n+](C)c1	-4%
NCCc1noc(-c2ccccc2)n1	-11%
O=C(Nc1ccc(Cl)c(S(=O)(=O)N2CCOCC2)c1)c1ccccc1	-5%
CCc1ccc(NCc2cccn2-c2nnc(N3CCCCCC3)s2)cc1	u	nsP2 cell sec=u
Cc1n[nH]c(C)c1CNC(=O)C1CCCCC(=O)N1 (stereo not drawn)	i
CC[C@H](NC(=O)[C@H](CS(=O)(=O)CC1CC1)N[C@@H](c1ccc(F)cc1)C(F)(F)F)C(=O)C(=O)NC1CC1	4%
COc1ccc(-n2ncc3c2CCCC3NC(=O)c2cnc(C)cn2)cc1 (stereo not drawn)	-7%
O=C1CCc2cc([S+](=O)([O-])Nc3ccc(Cl)c(Cl)c3)c(NCCCO)cc2N1	2%
